Screening data from PubChem.
In the library only some 3.1% were active in any assay of this set; here they are far more common.
BoNT-A LC inh2: BoNT/A light chain protease inhibitors, primary screen, biochemical, flow cytometry, MLPCN library; Botulinum neurotoxin type A light chain protease (Clostridium botulinum A str. ATCC 3502); multiplex microsphere protease substrate cleavage; AID 588499, 2011; hit rate 0.17% among 360,000; inhibition, % at 10 µM; also: plate controls were buffer without enzyme for full effect and enzyme alone for no effect
PriA SSB inh: inhibitors of Klebsiella pneumoniae PriA binding to SSB C-terminal tail, primary screen, biochemical, AlphaScreen; PriA–SSB C-terminal tail interaction (Klebsiella pneumoniae); AlphaScreen SSBct-PriA binding, biotinylated peptide; inhibition, % at 33 µM; hit rate 0.6% among 430,000; AID 1272365, 2023; in the data active = inhibition mostly above about 37%, no sharp cut-off; inactive = mostly below about 20%;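 also: plate controls were negative control peptide for no effect and reference peptide for full effect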
Bead autofluor: counter-screen for toxin protease inhibitors: compound fluorescence; hit rate 3.1% among 360,000; compound autofluorescence counterscreen, microsphere flow cytometry; stronger effect = higher value; fluorescence intensity (test concentration not listed); in the data active = fluorescence intensity above about 16000; inconclusive = no clear call, values can overlap the other calls
BoNT-F LC inh: BoNT/F light chain protease inhibitors, primary screen, biochemical, flow cytometry, MLPCN library | hit rate 0.22% among 360,000 | inhibition, % at 10 µM | Multiplex microsphere protease cleavage assay | AID 588497, 2011 | Botulinum neurotoxin type F light chain protease (Clostridium botulinum); in the data active = inhibition above about 35%, passing the limit was not always enough; inconclusive = no clear call, values can overlap the other calls; also: plate controls were buffer without enzyme for full effect and enzyme alone for no effect
Anthrax LF inh2: Bacillus anthracis LF protease inhibitors, primary screen, biochemical, multiplex microsphere, MLPCN library; hit rate 0.12% among 360,000; multiplex microsphere protease cleavage assay; inhibition, % at 10 µM; Lethal factor (Bacillus anthracis), P15917; also: plate controls were buffer without enzyme for full effect and enzyme alone for no effect
Target sequence (P15917 whole entry, looked up): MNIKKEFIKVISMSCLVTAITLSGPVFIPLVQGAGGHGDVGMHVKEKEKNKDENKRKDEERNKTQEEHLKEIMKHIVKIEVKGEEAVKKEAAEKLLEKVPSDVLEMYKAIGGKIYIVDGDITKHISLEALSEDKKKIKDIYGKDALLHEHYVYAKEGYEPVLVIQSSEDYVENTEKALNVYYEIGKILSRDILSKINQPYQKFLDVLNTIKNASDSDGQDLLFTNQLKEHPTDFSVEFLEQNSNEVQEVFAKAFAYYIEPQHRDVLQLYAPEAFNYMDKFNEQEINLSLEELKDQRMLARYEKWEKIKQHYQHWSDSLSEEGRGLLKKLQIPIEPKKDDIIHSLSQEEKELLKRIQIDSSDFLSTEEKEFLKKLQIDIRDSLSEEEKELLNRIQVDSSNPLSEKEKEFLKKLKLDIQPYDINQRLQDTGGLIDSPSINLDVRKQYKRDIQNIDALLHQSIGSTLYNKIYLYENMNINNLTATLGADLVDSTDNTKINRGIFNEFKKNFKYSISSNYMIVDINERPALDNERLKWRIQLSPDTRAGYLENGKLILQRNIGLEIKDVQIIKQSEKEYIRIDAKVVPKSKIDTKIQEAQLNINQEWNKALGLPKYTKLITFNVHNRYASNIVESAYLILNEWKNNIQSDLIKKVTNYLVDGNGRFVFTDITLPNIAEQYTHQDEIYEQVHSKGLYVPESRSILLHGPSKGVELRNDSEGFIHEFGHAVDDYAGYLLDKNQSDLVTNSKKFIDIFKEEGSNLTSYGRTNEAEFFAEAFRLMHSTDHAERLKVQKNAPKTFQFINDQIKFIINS
* hit, by the source's call. Rule as the data show it, unless noted: active = inhibition above about 30%; inconclusive = no clear call, values can overlap the other calls; inactive = below that.

Screening O=C(Cn1cnc2cc([N+](=O)[O-])ccc2c1=O)Nc1ccc2c(c1)CCC2 returned BoNT-A LC inh2 0, PriA SSB inh -13, Bead autofluor 3267, BoNT-F LC inh -7 and Anthrax LF inh2 0.
`Cc1cc(C)n(Cc2ccc(NC(=O)c3c([N+](=O)[O-])c(C)nn3C)cc2)n1` gave BoNT-A LC inh2 4, PriA SSB inh 4, Bead autofluor 21819*, BoNT-F LC inh 4 and Anthrax LF inh2 -2.
Cc1nc(C)c(C(=O)N2CCc3ncncc3C2)s1 was read as PriA SSB inh -3.
`C/C=C/c1ccc(OCCSc2nc(C)cc(=O)[nH]2)c(OC)c1` gave BoNT-A LC inh2 -6, PriA SSB inh -16, Bead autofluor 17582*, BoNT-F LC inh -9 and Anthrax LF inh2 -1.
For Cc1c(C=O)c2ccccn2c1C(=O)c1ccccc1 the results were BoNT-A LC inh2 0, PriA SSB inh -16, Bead autofluor 3245, BoNT-F LC inh 4 and Anthrax LF inh2 -1.
For COc1ccccc1N1CCN(C(=O)C(C)N(c2ccc(C)cc2)S(C)(=O)=O)CC1 (stereo unspecified) the results were BoNT-A LC inh2 1, PriA SSB inh 5, Bead autofluor 4039, BoNT-F LC inh 5 and Anthrax LF inh2 -9.
For COCCCNCCCCOc1c(Cl)cc(C)cc1Br the results were BoNT-A LC inh2 inconclusive, PriA SSB inh -11, Bead autofluor 22891*, BoNT-F LC inh -8 and Anthrax LF inh2 -4.
Screening Cc1nc(SCC(=O)NC(C)c2ccccc2)c2oc3ccccc3c2n1 (stereo unspecified) returned BoNT-A LC inh2 0, PriA SSB inh -17, Bead autofluor 19999*, BoNT-F LC inh 1 and Anthrax LF inh2 -2.
For COc1ccc(-n2nc3c(N4CCC(C(=O)NCc5ccccc5C)CC4)nnc(C)c3c2C)cc1 the results were BoNT-A LC inh2 3, PriA SSB inh -3, Bead autofluor 8875, BoNT-F LC inh 22 and Anthrax LF inh2 7.
Screening CCC(=O)Nc1ccc(C(=O)CSc2nnc(-c3ccc(O)cc3)n2CC2CCCO2)cc1 (stereo unspecified) returned BoNT-A LC inh2 -1, PriA SSB inh -12, Bead autofluor 23574*, BoNT-F LC inh -1 and Anthrax LF inh2 -2.
`O=C(Cc1ccccc1)Nc1ccc(-c2ccc3nnc(-c4ccccn4)n3n2)cc1` gave PriA SSB inh 95*.
`Cc1ccc(S(=O)(=O)N2CC[C@H](n3ccnn3)C2)s1` gave PriA SSB inh -6.
For COc1ccc(-c2nn3c(C4CCCCC4)nnc3s2)cc1OC the results were BoNT-A LC inh2 0, PriA SSB inh -13, Bead autofluor 16665*, BoNT-F LC inh 2 and Anthrax LF inh2 -3.
CCc1nn(C)c(N)c1-c1ccc(F)cc1 was read as PriA SSB inh -14.
CCOC(=O)c1ccc(N2C(=O)c3n[nH]c(C)c3C2c2ccc(OC)c(OC)c2)cc1 (stereo unspecified) was read as BoNT-A LC inh2 inconclusive, PriA SSB inh 8, Bead autofluor 19224*, BoNT-F LC inh 4 and Anthrax LF inh2 1.
For OCCN1CCN(Cc2cc(Cl)c3cccnc3c2O)CC1 the results were BoNT-A LC inh2 -4, PriA SSB inh 101, Bead autofluor 11162, BoNT-F LC inh -22 and Anthrax LF inh2 2.
Screening Cc1cc(C)c2c(=O)n(CC(=O)Nc3cccc(Cl)c3C)sc2n1 returned BoNT-A LC inh2 54*, PriA SSB inh -10, Bead autofluor 3362, BoNT-F LC inh 3 and Anthrax LF inh2 1.
For CC(C)C(NC(=O)COc1ccc2ccccc2c1)C(=O)N/N=C/C=C/c1ccccc1 (stereo unspecified) the results were BoNT-A LC inh2 -1, Bead autofluor 22567*, BoNT-F LC inh -1 and Anthrax LF inh2 2.
Screening O=C(CSC1=NNC(c2ccccn2)S1)Nc1cccc(Cl)c1 (stereo unspecified) returned BoNT-A LC inh2 4, PriA SSB inh 42*, Bead autofluor 3921, BoNT-F LC inh inconclusive and Anthrax LF inh2 -24.
`COc1ccc(NC(=O)CSc2nc(O)c(Cc3ccccc3)c(=O)[nH]2)cc1` gave BoNT-A LC inh2 inconclusive, PriA SSB inh -10, Bead autofluor 23050*, BoNT-F LC inh 1 and Anthrax LF inh2 -1.
For CN(C(=O)Nc1ccccc1)C1CCCCC1 the results were BoNT-A LC inh2 -1, PriA SSB inh -3, Bead autofluor 5352, BoNT-F LC inh 4 and Anthrax LF inh2 -8.
